Test results: PubChem BioAssay (NCATS)
Results filed as inconclusive are left out. Active and inactive are the calls of the source. Unless noted, calls come from the whole dose curve; as a rule, active = well fitted curve in either direction with a large enough effect (not every such curve was filed as active); inconclusive = small, poorly fitted or top-dose-only effect, or another doubt; inactive = flat fitted curve, though single readings scatter.

Experiments:
[1] = target: Lysosomal acid glucosylceramidase (Homo sapiens) (UniProt P04062); experiment: Glucocerebrosidase-p2 (AID 348; in the data active = potency below about 10 µM; note: potency is the fitted concentration of half-maximal effect); details: purified GBA, blue fluorogenic substrate, 40 min
Sequence of Lysosomal acid glucosylceramidase (Homo sapiens) (P04062 whole entry, looked up): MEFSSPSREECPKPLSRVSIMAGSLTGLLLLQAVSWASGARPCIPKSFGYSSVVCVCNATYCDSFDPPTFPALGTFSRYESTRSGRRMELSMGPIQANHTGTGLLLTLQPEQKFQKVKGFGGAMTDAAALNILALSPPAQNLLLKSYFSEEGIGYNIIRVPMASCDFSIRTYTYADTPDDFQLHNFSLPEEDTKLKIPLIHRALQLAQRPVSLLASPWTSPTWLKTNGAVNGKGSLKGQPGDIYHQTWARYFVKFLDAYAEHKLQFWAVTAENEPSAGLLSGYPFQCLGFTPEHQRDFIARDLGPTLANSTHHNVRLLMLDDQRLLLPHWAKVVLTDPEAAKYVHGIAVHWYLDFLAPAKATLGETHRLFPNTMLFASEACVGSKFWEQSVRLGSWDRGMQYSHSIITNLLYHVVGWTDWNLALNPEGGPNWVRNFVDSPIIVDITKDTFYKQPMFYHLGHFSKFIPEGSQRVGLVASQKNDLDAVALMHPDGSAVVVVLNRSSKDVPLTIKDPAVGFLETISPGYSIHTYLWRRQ
Outline: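 Compounds titrated from 0.6 nM upwards against 0.2 nM enzyme in pH 5.9 citric acid/KH2PO4, taurocholate, tween-20; blue fluorogenic substrate 80 uM, 40 min room temperature, stopped and read Ex 365/Em 440 for AC50.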

[2] = AP1 Signaling Pathway (AID 357); details: ME-180 AP-1-bla reporter, EGF-induced, beta-lactamase ratio, 5 h; at 7.69 µM (top of the series) unless noted; note: % is set by controls: 0 for no effect and ±100 for the full control effect
Outline: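 ME-180 cells with beta-lactamase reporter under AP-1 response element, stimulated with EC50 EGF; compounds tested in titration series, 5 h at 37 °C. CCF4 substrate added 2.5 h at room temperature; 460/530 nm emission ratio gave %activity and AC50.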

[3] = target: Cytochrome P450 1A2 (Homo sapiens) (UniProt P05177); experiment: p450-cyp1a2 (AID 410; calls by dose curve; note: potency is the fitted concentration of half-maximal effect;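 for activity change, negative = inhibition: -100% = full effect of reference inhibitor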); details: recombinant CYP1A2, luciferin-ME demethylation, luminescence; series mostly up to 57 µM
Sequence of Cytochrome P450 1A2 (Homo sapiens) (P05177 whole entry, looked up): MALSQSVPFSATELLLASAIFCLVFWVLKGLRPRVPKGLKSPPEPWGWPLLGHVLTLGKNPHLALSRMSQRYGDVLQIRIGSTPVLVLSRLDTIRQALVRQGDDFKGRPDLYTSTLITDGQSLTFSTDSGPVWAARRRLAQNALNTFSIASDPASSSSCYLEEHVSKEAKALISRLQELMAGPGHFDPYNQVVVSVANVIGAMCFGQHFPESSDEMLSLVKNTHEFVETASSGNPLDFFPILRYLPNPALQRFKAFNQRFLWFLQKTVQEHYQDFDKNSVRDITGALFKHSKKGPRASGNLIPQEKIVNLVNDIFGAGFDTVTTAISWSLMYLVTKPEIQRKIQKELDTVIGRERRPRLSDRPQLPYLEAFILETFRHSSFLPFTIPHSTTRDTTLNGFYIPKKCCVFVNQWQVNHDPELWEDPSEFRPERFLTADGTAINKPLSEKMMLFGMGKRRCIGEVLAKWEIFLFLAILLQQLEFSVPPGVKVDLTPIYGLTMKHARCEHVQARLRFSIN
Outline: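 20nM CYP1A2 with 100uM Luciferin-ME (at Km) in 100mM KPO4; compound preincubated 10 min, NADPH regeneration added, 60 min at room temperature. Luciferin quantified by luminescence after detection reagent; normalized to 57 uM furafylline.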

[4] = NFAT Signaling Pathway (AID 444); details: Jurkat NFAT-bla M1, carbachol, beta-lactamase ratio, 5 h; at 7.69 µM (top of the series) unless noted;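 note: carbachol stimulus at about its EC50 of 1 µM final; % is set by controls: 0 for no effect and ±100 for the full control effect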
Outline: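 Jurkat cells with NFAT-driven β-lactamase reporter and co-expressed M1 receptor, stimulated with carbachol (final 1 uM, ~EC50), compound titration, 5 h at 37 °C. CCF4 loaded 1 h at RT; 460/530 nm ratio gave %activity and AC50.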

[5] = target: Glucocorticoid receptor (Homo sapiens) (UniProt P04150); experiment: GR-GFP Redistribution (AID 450;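 active = compounds whose dose series gives a full or clear partial fitted curve of increased nuclear translocation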; note: potency is the fitted concentration of half-maximal effect); details: U2OS GR-GFP nuclear translocation, laser cytometry, 2 h
Sequence of Glucocorticoid receptor (Homo sapiens) (P04150 whole entry, looked up, the tested form may be a part): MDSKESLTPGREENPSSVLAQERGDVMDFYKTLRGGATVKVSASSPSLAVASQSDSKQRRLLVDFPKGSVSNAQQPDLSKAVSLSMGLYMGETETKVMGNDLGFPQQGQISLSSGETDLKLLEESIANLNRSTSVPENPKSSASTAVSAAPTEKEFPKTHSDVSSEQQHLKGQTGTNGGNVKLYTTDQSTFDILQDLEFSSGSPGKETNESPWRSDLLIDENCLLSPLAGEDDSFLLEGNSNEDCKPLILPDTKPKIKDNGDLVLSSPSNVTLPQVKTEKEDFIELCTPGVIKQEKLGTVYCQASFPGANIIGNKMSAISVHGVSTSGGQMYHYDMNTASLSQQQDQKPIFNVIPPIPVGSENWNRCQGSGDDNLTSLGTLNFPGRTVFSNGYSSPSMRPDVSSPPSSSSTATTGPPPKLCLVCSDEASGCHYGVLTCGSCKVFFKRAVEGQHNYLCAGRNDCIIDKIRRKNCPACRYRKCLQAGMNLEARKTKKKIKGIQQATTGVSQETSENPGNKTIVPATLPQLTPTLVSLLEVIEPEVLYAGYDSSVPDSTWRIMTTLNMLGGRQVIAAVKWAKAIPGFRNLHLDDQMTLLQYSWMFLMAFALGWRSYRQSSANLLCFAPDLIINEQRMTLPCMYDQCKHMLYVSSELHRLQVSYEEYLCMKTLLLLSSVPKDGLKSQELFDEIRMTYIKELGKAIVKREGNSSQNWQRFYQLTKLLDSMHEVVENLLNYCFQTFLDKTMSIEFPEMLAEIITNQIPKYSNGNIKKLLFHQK

[6] = target: Glucocorticoid receptor (Homo sapiens) (UniProt P04150); experiment: GR-EFC Redistribution (AID 451; calls by dose curve; note: potency is the fitted concentration of half-maximal effect); details: CHO-K1 GR-EFC translocation, beta-gal luminescence, 2 h
Outline: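 CHO-K1 cells expressing nuclear EA and GR-ED fragments of b-gal; compounds titrated up to 46 uM final, 2 h at 37 C. GR nuclear translocation read as complemented b-gal luminescence after 1 h RT detection.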

[7] = target: Mitogen-activated protein kinase 10 (Mus musculus) (UniProt Q61831); experiment: JNK3 AlphaScreen Assay (AID 530); details: JNK3 lysate, c-Jun phosphorylation; series mostly up to 57.1 µM;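 note: kinase came from lysate of stimulated human HepG2 cells; signal reports phosphorylation of biotinylated GST-cJun 1-79 at Ser73 with 10 µM ATP; % is set by controls: 0 for no effect and ±100 for the full control effect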
Outline: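 Pre-activated (IL-1β/TNFα) JNK3 in HepG2 lysates phosphorylates biotin-GST-cJun(1-79), 10 uM ATP; anti-phospho-cJun(Ser73) AlphaScreen read at room temperature, pH 7.6 Tris buffer. Compounds pre-incubated 15 min as titrations.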

[8] = target: Cytochrome P450 3A4 (Homo sapiens) (UniProt P08684); experiment: qHTS Assay for Inhibitors and Substrates of Cytochrome P450 3A4 (AID 884; active = well fitted curve in the direction sought with a large enough effect; an effect the other way counts as inactive or inconclusive; note: potency is the fitted concentration of half-maximal effect; nearly all actives have a fitted effect of over 50% in size); details: recombinant CYP3A4, Luciferin-PPXE luminescence; series mostly up to 57.1 µM
Sequence of Cytochrome P450 3A4 (Homo sapiens) (P08684 whole entry, looked up): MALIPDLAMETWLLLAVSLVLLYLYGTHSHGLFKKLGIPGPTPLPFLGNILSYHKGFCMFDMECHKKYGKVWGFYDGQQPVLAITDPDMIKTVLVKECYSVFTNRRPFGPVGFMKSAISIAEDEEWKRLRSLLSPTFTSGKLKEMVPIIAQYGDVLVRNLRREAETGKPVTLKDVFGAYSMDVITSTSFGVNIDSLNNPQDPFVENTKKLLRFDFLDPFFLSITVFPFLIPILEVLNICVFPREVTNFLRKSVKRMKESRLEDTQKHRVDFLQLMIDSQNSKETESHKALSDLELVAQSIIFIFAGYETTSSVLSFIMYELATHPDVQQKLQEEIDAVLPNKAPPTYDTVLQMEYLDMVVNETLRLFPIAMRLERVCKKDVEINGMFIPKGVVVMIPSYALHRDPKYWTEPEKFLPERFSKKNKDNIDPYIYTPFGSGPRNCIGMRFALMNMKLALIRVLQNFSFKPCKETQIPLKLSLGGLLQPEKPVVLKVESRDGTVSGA
Outline: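 20 nM human CYP3A4 with 25 uM Luciferin-PPXE (at KM) in 200 mM KPO4, preincubated 10 min with compound; NADPH regeneration started a 60 min RT reaction. Luciferin detected by luminescence, normalized to 57 uM ketoconazole as full inhibition.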

[9] = target: Cytochrome P450 3A4 (Homo sapiens) (UniProt P08684); experiment: qHTS Assay for Activators of Cytochrome P450 3A4 (AID 885; active = well fitted curve in the direction sought with a large enough effect; an effect the other way counts as inactive or inconclusive; note: nearly all actives have a fitted effect of over 65% in size); details: recombinant CYP3A4, Luciferin-PPXE luminescence, 60 min; series mostly up to 57.1 µM
Outline: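 20nM CYP3A4 + 25uM Luciferin-PPXE (=KM), 200mM KPO4; cpd 10 min RT; NADPH regen, 60 min RT; stop w/ detection buffer, 20 min; luminescence. Normalized to 57 uM ketoconazole.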

[10] = qHTS Assay for Lipid Storage Modulators (AID 1519; calls by dose curve; note: potency is the fitted concentration of half-maximal effect); details: Drosophila S3 cells, BODIPY lipid droplet/cell ratio, laser cytometry, cells loaded with oleic acid; for activity change, negative = inhibition: at 57.5 µM (top of the series)
Outline: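 Cells seeded at 5,000 per well were treated with compounds over a concentration series and loaded with oleic acid (400 uM, as added). Lipid droplet fluorescence (488 nm excitation, 500-530 nm channel) was read by laser-scanning cytometry and normalized to 20 uM Triacsin C.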

[11] = target: 3',5'-cyclic-AMP phosphodiesterase 4B (Homo sapiens) (UniProt Q07343); experiment: qHTS Assay for Inhibitors of PDE-IV (AID 607; active = well fitted activation curve with a large enough effect in the main read-out, with a control signal flat, not every such curve was filed as active; note: % of control where 0% means no effect); details: HEK293 ACTOne CNG channel cells, membrane potential fluorescence; series mostly up to 22.9 µM
Sequence of 3',5'-cyclic-AMP phosphodiesterase 4B (Homo sapiens) (Q07343 whole entry, looked up): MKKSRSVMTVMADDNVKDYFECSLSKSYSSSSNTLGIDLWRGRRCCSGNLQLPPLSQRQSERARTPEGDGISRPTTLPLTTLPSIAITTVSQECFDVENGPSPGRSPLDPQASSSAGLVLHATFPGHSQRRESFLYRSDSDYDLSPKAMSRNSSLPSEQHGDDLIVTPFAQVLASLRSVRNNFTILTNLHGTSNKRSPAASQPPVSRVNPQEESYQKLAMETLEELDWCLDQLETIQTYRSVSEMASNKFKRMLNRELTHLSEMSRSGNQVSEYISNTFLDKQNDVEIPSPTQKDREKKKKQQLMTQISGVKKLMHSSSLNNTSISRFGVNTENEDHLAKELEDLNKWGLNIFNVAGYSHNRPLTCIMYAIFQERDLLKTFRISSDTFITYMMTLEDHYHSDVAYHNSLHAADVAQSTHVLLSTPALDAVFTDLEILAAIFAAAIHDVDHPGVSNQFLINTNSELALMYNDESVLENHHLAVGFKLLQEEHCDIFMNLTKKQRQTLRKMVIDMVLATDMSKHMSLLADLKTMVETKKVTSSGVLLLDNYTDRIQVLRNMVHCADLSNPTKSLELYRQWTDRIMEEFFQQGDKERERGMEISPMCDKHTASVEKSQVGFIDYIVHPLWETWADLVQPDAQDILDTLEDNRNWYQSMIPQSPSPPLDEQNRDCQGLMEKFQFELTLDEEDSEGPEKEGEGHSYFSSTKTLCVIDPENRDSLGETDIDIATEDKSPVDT
Outline: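 ACTOne HEK293 cells carry a modified cAMP-gated CNG channel and express endogenous PDE4; plated 1000 cells/well, compounds up to 22.9 uM final. Membrane-potential dye fluorescence (ex 535/em 590) was read; parental cells received 10 uM forskolin + 100 uM RO 20-1724.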

[12] = Confirmation and Secondary Assay for Modulators of Hemoglobin Beta Chain Splicing at IVS2 654 locus (AID 910; active = well fitted curve in the direction sought with a large enough effect; an effect the other way counts as inactive or inconclusive;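 note: HeLa cells stably carrying EGFP split by mutant beta-globin IVS2-654 intron; % of control where 0% means no effect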); details: HeLa EGFP-654 splicing reporter, GFP fluorescence, 48 h; series mostly up to 38.3 µM
Outline: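 HeLa cells stably expressing EGFP interrupted by β-globin IVS2-654 intron, seeded overnight in Opti-MEM/2% FCS, then treated 2 days at 37 °C. Restored splicing read as total peak GFP intensity per well by laser scanning cytometry (488 nm excitation, 500–520 nm emission); 500 nM antisense PNA as control.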

[13] = Confirmation and Secondary Assay for Modulators of Hemoglobin Beta Chain Splicing at IVS2 705 locus (AID 930; active = well fitted curve in the direction sought with a large enough effect; an effect the other way counts as inactive or inconclusive;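 note: HeLa cells stably expressing the EGFP-705 splicing reporter; GFP fluorescence per well restored by corrected splicing of the IVS2-705 intron in EGFP; % of control where 0% means no effect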); details: HeLa EGFP-705 splicing reporter, GFP fluorescence, 48 h; series mostly up to 38.3 µM
Outline: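 HeLa cells stably carrying EGFP interrupted by mutant beta-globin intron 2 (IVS2-705) treated 2 days at 37C with compound; 500 nM antisense PNA as control. Correct splicing read as total peak GFP intensity per well by laser-scanning cytometry.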

[14] = target: Cytochrome P450 2C9 (Homo sapiens) (UniProt P11712); experiment: qHTS Assay for Inhibitors and Substrates of Cytochrome P450 2C9 (AID 883; active = well fitted curve in the direction sought with a large enough effect; an effect the other way counts as inactive or inconclusive; note: % is set by controls: 0 for no effect and ±100 for the full control effect; nearly all actives have a fitted effect of over 60% in size); details: recombinant CYP2C9, luciferin-H luminescence, 60 min; series mostly up to 57.1 µM
Sequence of Cytochrome P450 2C9 (Homo sapiens) (P11712 whole entry, looked up): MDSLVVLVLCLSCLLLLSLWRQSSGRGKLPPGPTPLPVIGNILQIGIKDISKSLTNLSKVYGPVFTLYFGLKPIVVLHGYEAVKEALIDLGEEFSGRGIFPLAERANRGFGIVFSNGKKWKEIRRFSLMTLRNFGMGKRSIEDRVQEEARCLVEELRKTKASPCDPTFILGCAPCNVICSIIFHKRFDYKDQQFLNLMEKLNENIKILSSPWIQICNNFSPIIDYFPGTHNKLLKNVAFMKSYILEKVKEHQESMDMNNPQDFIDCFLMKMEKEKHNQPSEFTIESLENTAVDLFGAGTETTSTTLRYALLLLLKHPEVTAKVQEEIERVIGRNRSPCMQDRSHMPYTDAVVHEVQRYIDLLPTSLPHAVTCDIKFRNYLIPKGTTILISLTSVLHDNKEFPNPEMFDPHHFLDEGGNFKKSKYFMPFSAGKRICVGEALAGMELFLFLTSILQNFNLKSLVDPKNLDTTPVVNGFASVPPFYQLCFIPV
Outline: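 Signal: luciferase luminescence reporting luciferin produced by CYP2C9. Conditions: 10nM enzyme, Luciferin-H 100uM at KM, 25mM KPO4, 37C, 60 min NADPH-driven reaction. Reference: 57uM sulphaphenazole as 100% inhibition.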

[15] = Stat Signaling Pathway (AID 446); details: ME-180 SIE beta-lactamase reporter, IL-6 stimulated, 5 h; at 7.69 µM (top of the series) unless noted;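 note: ME-180 cervical cancer cells given 40 pM IL-6 alongside compound; SIE-controlled beta-lactamase reporter measured as 460/530 nm FRET emission ratio; % is set by controls: 0 for no effect and ±100 for the full control effect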
Outline: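 ME-180 SIE-bla cells; overnight plating; cpd + IL-6 40 pM, 5 h, 37 C; LiveBLAzer 2.5 h RT; 460/530 nm emission ratio. Normalized to 300 pM IL-6 and 125 nM JAK inhibitor controls.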

[16] = target: Cytochrome P450 2D6 (Homo sapiens) (UniProt P10635); experiment: qHTS Assay for Inhibitors and Substrates of Cytochrome P450 2D6 (AID 891; active = well fitted curve in the direction sought with a large enough effect; an effect the other way counts as inactive or inconclusive; note: potency is the fitted concentration of half-maximal effect; nearly all actives have a fitted effect of over 60% in size); details: recombinant CYP2D6, luciferin-ME EGE luminescence; series mostly up to 57.1 µM
Sequence of Cytochrome P450 2D6 (Homo sapiens) (P10635 whole entry, looked up): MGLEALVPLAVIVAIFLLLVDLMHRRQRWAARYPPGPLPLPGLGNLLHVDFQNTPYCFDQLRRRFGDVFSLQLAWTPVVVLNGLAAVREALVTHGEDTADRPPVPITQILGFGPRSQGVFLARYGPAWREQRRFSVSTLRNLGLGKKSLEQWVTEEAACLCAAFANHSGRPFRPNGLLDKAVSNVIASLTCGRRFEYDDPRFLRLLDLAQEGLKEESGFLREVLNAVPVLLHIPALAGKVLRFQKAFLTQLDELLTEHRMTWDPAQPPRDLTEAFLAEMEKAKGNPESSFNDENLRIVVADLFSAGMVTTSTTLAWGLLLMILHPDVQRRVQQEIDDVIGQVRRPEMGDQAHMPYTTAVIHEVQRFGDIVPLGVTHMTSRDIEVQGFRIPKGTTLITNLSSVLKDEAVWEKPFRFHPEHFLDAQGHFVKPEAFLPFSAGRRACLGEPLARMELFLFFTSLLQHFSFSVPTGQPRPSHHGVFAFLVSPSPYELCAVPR
Outline: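 Human CYP2D6 (5 nM) with 30 uM Luciferin-ME EGE (at Km) in 100 mM KPO4, compound preincubated 10 min, then NADPH regeneration system for 60 min at room temperature. Luciferin read by luminescence; normalized to 1.43 uM quinidine.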

[17] = qHTS Assay for Identification of Small Molecule Agonists for Hypoxia Response Element Signaling Pathway (AID 914; active = well fitted activation curve with a large enough effect in the signal ratio, with a control signal flat, not every such curve was filed as active; the % refers to the signal ratio; note: % of control where 0% means no effect); details: ME-180 (cervical carcinoma) HRE-bla reporter, beta-lactamase ratio, CoCl2, 17 h; activation: stronger effect = higher value
Outline: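 HRE-bla ME-180 cells with beta-lactamase reporter under hypoxia response element, compounds with EC50 CoCl2 for 17 hours at 37 C. CCF4 substrate, 460nm/530nm emission ratio gave %Activity; AC50 from titration series.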

[18] = measured here: cell count channel max response
[19] = measured here: lipid channel max response

COc1ccc(Oc2ncc3nc(-c4cc(F)cc(F)c4)c(=O)n(C)c3n2)cc1
13.4%: max response [10, 18]
active: Potency [3] 3.16 µM | Potency [8] 5.01 µM
-2.06%: max response [10, 19]
inactive: Potency [1] > 11.4 µM | activity change, negative = inhibition [2] 18.9% | activity change, negative = inhibition [4] -15.3% | Potency [5] > 9.22 µM | Potency [6] > 46 µM | Potency [7] | Potency [9] | activity change, negative = inhibition [10] -5.54%

Cc1cnc(CNc2ccnc(-c3ccc(N(C)C)cc3)n2)cn1
-9.25%: max response [10, 18]
inactive: Potency [1] > 11.4 µM | activity change, negative = inhibition [2] 8.41% | activity change, negative = inhibition [4] -1.95% | Potency [5] > 46 µM | Potency [6] > 46 µM | Potency [7] | Potency [11] | Potency [9] | Potency [12] | outcome [13] | activity change, negative = inhibition [10] 8.28%
active: Potency [3] 2.51 µM
1.54%: max response [10, 19]

N#CCCn1c(=O)c(-c2ccc(Cl)cc2)nc2cnc(Oc3cccc(Cl)c3)nc21
10.2%: max response [10, 19]
4.81%: max response [10, 18]
inactive: Potency [1] > 11.4 µM | activity change, negative = inhibition [2] 23.4% | Potency [3] | activity change, negative = inhibition [4] 14.7% | Potency [5] > 9.22 µM | Potency [6] > 46 µM | Potency [7] | Potency [11] | Potency [14] | activity change, negative = inhibition [10] 4.13%

CS(=O)(=O)N1CCC[C@@]2(CCN(C(c3ccccc3)c3ccccc3)C2)C1
-26.7%: max response [10, 18]
inactive: Potency [1] > 11.4 µM | activity change, negative = inhibition [2] 5.41% | activity change, negative = inhibition [4] -7.94% | activity, negative = inhibition [15] 1.66% | Potency [6] > 46 µM | Potency [7] | Potency [11] | Potency [9]
active: Potency [3] 25.1 µM | Potency [16] 3.98 µM | Potency [10] 7.94 µM
-82.6%: max response [10, 19]

O=c1cnc2cnc(N3CCOCC3)nc2n1C[C@H]1CCCO1
22.5%: max response [10, 19]
13.3%: max response [10, 18]
inactive: Potency [1] > 11.4 µM | activity change, negative = inhibition [2] 2.78% | activity, negative = inhibition [15] -3.88% | Potency [5] > 9.22 µM | Potency [6] > 46 µM | Potency [7] | Potency [11] | Potency [14] | Potency [9] | activation [17] 9.58% | activity change, negative = inhibition [10] 5.43%
active: Potency [3] 10 µM

COc1ccc(NC(=O)N2CCCC3(CCN(C(=O)c4cc(C(F)(F)F)cc(C(F)(F)F)c4)CC3)C2)cc1
9.63%: max response [10, 18]
inactive: Potency [1] > 11.4 µM | activity change, negative = inhibition [2] -9.5% | Potency [3] | activity change, negative = inhibition [4] 12.1% | activity, negative = inhibition [15] -15.1% | Potency [6] > 46 µM | Potency [7] | Potency [11] | Potency [9] | activity change, negative = inhibition [10] 6.29%
18.5%: max response [10, 19]
